Measured values taken from PMC11006913.

What was measured:
Assay in all cases: PBM; 200 nM protein, PBS
Settings in all cases: dsDNA, one strand shown
[1] = biological target: HOXD13 (Homo sapiens, UniProt P35453 263-343, T313R)
[2] = biological target: HOXD13 (Homo sapiens, UniProt P35453 263-343)
[3] = biological target: HOXD13 (Homo sapiens, UniProt P35453 263-343, T313A)
Sequence of HOXD13 (Homo sapiens, UniProt P35453 263-343, T313A) (P35453 263-343 T313A): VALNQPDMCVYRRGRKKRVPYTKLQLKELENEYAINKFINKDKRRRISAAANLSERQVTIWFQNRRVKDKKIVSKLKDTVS

Sequence of HOXD13 (Homo sapiens, UniProt P35453 263-343, T313R) (P35453 263-343 T313R): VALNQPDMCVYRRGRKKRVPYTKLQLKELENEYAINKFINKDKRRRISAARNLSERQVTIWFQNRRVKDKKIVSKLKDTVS
Sequence of HOXD13 (Homo sapiens, UniProt P35453 263-343) (P35453 263-343): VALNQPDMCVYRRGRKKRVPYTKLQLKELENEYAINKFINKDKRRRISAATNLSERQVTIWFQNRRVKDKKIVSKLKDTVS

Row | Sequence | binding signal [1] | binding signal [2] | binding signal [3]
1 | ATAACACG | 10.1 upbm affinity estimate (log intensity, higher = more binding, comparable within an allelic series) | 10.7 upbm affinity estimate (log intensity, higher = more binding, comparable within an allelic series) | 
2 | CTAGTAAA | 10.8 upbm affinity estimate (log intensity, higher = more binding, comparable within an allelic series) | 11.9 upbm affinity estimate (log intensity, higher = more binding, comparable within an allelic series) | 11.8 upbm affinity estimate (log intensity, higher = more binding, comparable within an allelic series)
3 | CCGCGCTC | 9.52 upbm affinity estimate (log intensity, higher = more binding, comparable within an allelic series) | 9.5 upbm affinity estimate (log intensity, higher = more binding, comparable within an allelic series) | 9.47 upbm affinity estimate (log intensity, higher = more binding, comparable within an allelic series)
4 | CGCCCGCG | 9.5 upbm affinity estimate (log intensity, higher = more binding, comparable within an allelic series) | 9.42 upbm affinity estimate (log intensity, higher = more binding, comparable within an allelic series) | 9.59 upbm affinity estimate (log intensity, higher = more binding, comparable within an allelic series)
5 | GCACCGGA | 9.55 upbm affinity estimate (log intensity, higher = more binding, comparable within an allelic series) | 9.43 upbm affinity estimate (log intensity, higher = more binding, comparable within an allelic series) | 9.61 upbm affinity estimate (log intensity, higher = more binding, comparable within an allelic series)
6 | GCTCGTAA | 10.6 upbm affinity estimate (log intensity, higher = more binding, comparable within an allelic series) | 11.9 upbm affinity estimate (log intensity, higher = more binding, comparable within an allelic series) | 11.7 upbm affinity estimate (log intensity, higher = more binding, comparable within an allelic series)
7 | AGTTTATA | 10.7 upbm affinity estimate (log intensity, higher = more binding, comparable within an allelic series) | 11.9 upbm affinity estimate (log intensity, higher = more binding, comparable within an allelic series) | 11.6 upbm affinity estimate (log intensity, higher = more binding, comparable within an allelic series)
8 | ATATAAAC | 10.8 upbm affinity estimate (log intensity, higher = more binding, comparable within an allelic series) | 11.8 upbm affinity estimate (log intensity, higher = more binding, comparable within an allelic series) | 11.5 upbm affinity estimate (log intensity, higher = more binding, comparable within an allelic series)
9 | GATACGAC | 9.91 upbm affinity estimate (log intensity, higher = more binding, comparable within an allelic series) | 10.3 upbm affinity estimate (log intensity, higher = more binding, comparable within an allelic series) | 
10 | CTGGCCCC | 9.44 upbm affinity estimate (log intensity, higher = more binding, comparable within an allelic series) | 9.38 upbm affinity estimate (log intensity, higher = more binding, comparable within an allelic series) | 9.45 upbm affinity estimate (log intensity, higher = more binding, comparable within an allelic series)
11 | AATAAACC | 10.6 upbm affinity estimate (log intensity, higher = more binding, comparable within an allelic series) | 11.8 upbm affinity estimate (log intensity, higher = more binding, comparable within an allelic series) | 11.6 upbm affinity estimate (log intensity, higher = more binding, comparable within an allelic series)
12 | CTATAAAG | 10.8 upbm affinity estimate (log intensity, higher = more binding, comparable within an allelic series) | 11.9 upbm affinity estimate (log intensity, higher = more binding, comparable within an allelic series) | 11.6 upbm affinity estimate (log intensity, higher = more binding, comparable within an allelic series)
13 | GTTTAATA | 10.8 upbm affinity estimate (log intensity, higher = more binding, comparable within an allelic series) | 11.8 upbm affinity estimate (log intensity, higher = more binding, comparable within an allelic series) | 11.6 upbm affinity estimate (log intensity, higher = more binding, comparable within an allelic series)
14 | CCGTAAAA | 10.5 upbm affinity estimate (log intensity, higher = more binding, comparable within an allelic series) | 11.8 upbm affinity estimate (log intensity, higher = more binding, comparable within an allelic series) | 11.6 upbm affinity estimate (log intensity, higher = more binding, comparable within an allelic series)
15 | ACGGTCCC | 9.51 upbm affinity estimate (log intensity, higher = more binding, comparable within an allelic series) | 9.34 upbm affinity estimate (log intensity, higher = more binding, comparable within an allelic series) | 9.69 upbm affinity estimate (log intensity, higher = more binding, comparable within an allelic series)
16 | CAGGCGAC | 9.59 upbm affinity estimate (log intensity, higher = more binding, comparable within an allelic series) | 9.52 upbm affinity estimate (log intensity, higher = more binding, comparable within an allelic series) | 9.66 upbm affinity estimate (log intensity, higher = more binding, comparable within an allelic series)
17 | CCTCCGCC | 9.44 upbm affinity estimate (log intensity, higher = more binding, comparable within an allelic series) | 9.44 upbm affinity estimate (log intensity, higher = more binding, comparable within an allelic series) | 9.54 upbm affinity estimate (log intensity, higher = more binding, comparable within an allelic series)

Row | Sequence | binding signal [1] | binding signal [2] | binding signal [3]
18 | CCTGAAGG | 9.53 upbm affinity estimate (log intensity, higher = more binding, comparable within an allelic series) | 9.53 upbm affinity estimate (log intensity, higher = more binding, comparable within an allelic series) | 9.6 upbm affinity estimate (log intensity, higher = more binding, comparable within an allelic series)
19 | GGCCCGAA | 9.5 upbm affinity estimate (log intensity, higher = more binding, comparable within an allelic series) | 9.42 upbm affinity estimate (log intensity, higher = more binding, comparable within an allelic series) | 9.59 upbm affinity estimate (log intensity, higher = more binding, comparable within an allelic series)
20 | GCTGCGCA | 9.55 upbm affinity estimate (log intensity, higher = more binding, comparable within an allelic series) | 9.53 upbm affinity estimate (log intensity, higher = more binding, comparable within an allelic series) | 9.77 upbm affinity estimate (log intensity, higher = more binding, comparable within an allelic series)
21 | AGGAGGGG | 9.43 upbm affinity estimate (log intensity, higher = more binding, comparable within an allelic series) | 9.61 upbm affinity estimate (log intensity, higher = more binding, comparable within an allelic series) | 9.63 upbm affinity estimate (log intensity, higher = more binding, comparable within an allelic series)
22 | TCTCGTAA | 10.5 upbm affinity estimate (log intensity, higher = more binding, comparable within an allelic series) | 11.8 upbm affinity estimate (log intensity, higher = more binding, comparable within an allelic series) | 11.6 upbm affinity estimate (log intensity, higher = more binding, comparable within an allelic series)
23 | GGCCGGCA | 9.49 upbm affinity estimate (log intensity, higher = more binding, comparable within an allelic series) | 9.56 upbm affinity estimate (log intensity, higher = more binding, comparable within an allelic series) | 9.65 upbm affinity estimate (log intensity, higher = more binding, comparable within an allelic series)
24 | CCTCATAA | 10.6 upbm affinity estimate (log intensity, higher = more binding, comparable within an allelic series) | 11.8 upbm affinity estimate (log intensity, higher = more binding, comparable within an allelic series) | 11.6 upbm affinity estimate (log intensity, higher = more binding, comparable within an allelic series)
25 | GTTTTATA | 10.8 upbm affinity estimate (log intensity, higher = more binding, comparable within an allelic series) | 11.8 upbm affinity estimate (log intensity, higher = more binding, comparable within an allelic series) | 11.6 upbm affinity estimate (log intensity, higher = more binding, comparable within an allelic series)
26 | CCCGCCCC | 9.6 upbm affinity estimate (log intensity, higher = more binding, comparable within an allelic series) | 9.54 upbm affinity estimate (log intensity, higher = more binding, comparable within an allelic series) | 9.7 upbm affinity estimate (log intensity, higher = more binding, comparable within an allelic series)
27 | CCTATTAA | 11 upbm affinity estimate (log intensity, higher = more binding, comparable within an allelic series) | 12.1 upbm affinity estimate (log intensity, higher = more binding, comparable within an allelic series) | 11.9 upbm affinity estimate (log intensity, higher = more binding, comparable within an allelic series)
28 | CATGTATA | 10.3 upbm affinity estimate (log intensity, higher = more binding, comparable within an allelic series) | 10.8 upbm affinity estimate (log intensity, higher = more binding, comparable within an allelic series) | 11 upbm affinity estimate (log intensity, higher = more binding, comparable within an allelic series)
29 | CCGCCCTC | 9.56 upbm affinity estimate (log intensity, higher = more binding, comparable within an allelic series) | 9.65 upbm affinity estimate (log intensity, higher = more binding, comparable within an allelic series) | 9.66 upbm affinity estimate (log intensity, higher = more binding, comparable within an allelic series)
30 | CGCCCCCA | 9.33 upbm affinity estimate (log intensity, higher = more binding, comparable within an allelic series) | 9.3 upbm affinity estimate (log intensity, higher = more binding, comparable within an allelic series) | 9.5 upbm affinity estimate (log intensity, higher = more binding, comparable within an allelic series)
31 | GGGCCGGA | 9.43 upbm affinity estimate (log intensity, higher = more binding, comparable within an allelic series) | 9.41 upbm affinity estimate (log intensity, higher = more binding, comparable within an allelic series) | 9.47 upbm affinity estimate (log intensity, higher = more binding, comparable within an allelic series)
32 | CGCGATGC | 9.5 upbm affinity estimate (log intensity, higher = more binding, comparable within an allelic series) | 9.5 upbm affinity estimate (log intensity, higher = more binding, comparable within an allelic series) | 9.65 upbm affinity estimate (log intensity, higher = more binding, comparable within an allelic series)
33 | CCAGTCCG | 9.56 upbm affinity estimate (log intensity, higher = more binding, comparable within an allelic series) | 9.53 upbm affinity estimate (log intensity, higher = more binding, comparable within an allelic series) | 9.68 upbm affinity estimate (log intensity, higher = more binding, comparable within an allelic series)
